# In PubChem BioAssay (Tox21):
# Inconclusive results are not listed. The source made the active and inactive calls. Calls come from the whole dose curve; as a rule, active = well fitted cell-killing curve with a large enough effect in the repeat runs; inconclusive = weak or mixed curves, or effect the other way; inactive = flat fitted curve, though single readings scatter.
# Test: qHTS assay to identify small molecule agonists of the constitutive androstane receptor (CAR) signaling pathway - cell viability counter screen (AID 1224836); note: nearly all actives have a fitted effect of over 45% in size
# Settings: HepG2-CYP2B6-hCAR viability, CellTiter-Fluor, 23 h, PK11195 added to every well; series mostly up to 92.4 µM
# From the text: U.S. Tox21 Program National Center for Advancing Translational Sciences [NCATS] NIH Chemical Genomics Center [NCGC] U.S. Environmental Protection Agency [EPA] National Institutes of Environmental Health Sciences [NIEHS] National Toxicology Program [NTP] U.S. Food and Drug Administration [FDA] Tox21 Assay Overview: The constitutive androstane receptor (CAR) is a nuclear receptor which regulates multiple drug metabolizing enzymes (DMEs) and transporters. Activating CAR will generally increase the transcription and subsequent translation of CYP2B6 and CYP3A4. These two DMEs represent about 50% of the drug metabolizing potential in the body. […] Recently, there have also been studies performed indicating CARs role in energy metabolism and cancer therapy. Therefore, inducing CARs activity could have a potential effect on diabetes and cancer. Identifying environmental toxins and compounds which modulate CAR, through the use of the Tox21 10K compound collection, will be an important step in determining the toxicity and potential therapeutic effects these factors will have on the human body. To differentiate true CAR agonists from cytotoxic substances, the assay is multiplexed with a cell viability assay.
# Tox21 Assay Protocol Summary: A double-stable (hCAR and CYP2B6-2.2kb) transfected cell line, derived from human hepatoma (HepG2) cells, was utilized for the duration of the quantitative high-throughput screens. The HepG2-CYP2B6-hCAR cells were dispensed at 2500 cells/4 uL/well in 1536-well white solid bottom plates using a Multidrop Combi. After the assay plates were incubated at 37 C/5% CO2 for 4 hrs, 23 nL of compounds at 15 concentrations (from 5-48 columns) or positive control (from 1 to 4 columns) were transferred to the assay plates using a Pintool station. One uL of PK11195 (final concentration = 0.75 uM) was added, using a Flying Reagent Dispenser, inside each well. After a 23 hr incubation period at 37 C/5% CO2, 1 uL of CellTiter-Fluor reagent was added into each well of the assay plates using a Flying Reagent Dispenser. The fluorescence intensity in the plates was then measured using a ViewLux plate reader.
# % is set by controls: 0 for no effect and ±100 for the full control effect.
SMILES,outcome,"viability change, negative = cytotoxic"
CCN(CCO)c1cccc(C)c1,inactive,–
CCCCCCCCCCCCOC(C)=O,inactive,–
CC(=O)OCCCc1ccccc1,inactive,–
CC(C)(CO)[C@@H](O)C(=O)NCCCO,inactive,–
CCCCC[Si](OCC)(OCC)OCC,inactive,–
CCCCCN(CCCOC)C(=O)C(CCC(=O)O)NC(=O)c1ccc(Cl)c(Cl)c1 (stereo not given),inactive,–
CC(=O)OC[C@H]1O[C@@H](OC(C)=O)[C@H](OC(C)=O)[C@@H]1OC(C)=O,inactive,–
CCN(CC)C(=O)C1CN2CCc3cc(OC)c(OC)cc3C2CC1OC(C)=O (stereo not given),inactive,–
O=C(Nc1cccc(C2=NCCN2)c1)Nc1cccc(C2=NCCN2)c1,–,0.131% [at 19 µM] (inactive)
O=[Si]=O,inactive,–
COC(=O)CCC(=O)O,inactive,–
C=CCOc1c(Br)cc(Br)cc1Br,inactive,–
O=c1cc(O)c(Cl)c[nH]1,inactive,–
O=C(CN1CCN(Cc2ccc3c(c2)OCO3)CC1)N1c2ccccc2Sc2ccccc21,inactive,–
O=C(O)/C=C/c1ccccc1,inactive,–
FC(F)(F)/C(=N\OCC1OCCO1)c1ccc(Cl)cc1,inactive,–
NC(=O)NNC(N)=O,inactive,–
CCNC(=O)/C=C/c1cccc(Br)c1,inactive,–
Nc1ccnc(=O)[nH]1,inactive,–
COc1cccc2sc(N)nc12,inactive,–

SMILES,outcome,"viability change, negative = cytotoxic"
CCCC(C)CC (stereo not given),inactive,–
O=C(O)c1ccc(OCCN2CCCCC2)cc1,inactive,–
FC(F)(F)c1ccc(Cl)cc1Cl,inactive,–
NS(=O)(=O)c1cc2c(cc1Cl)NC(C(Cl)Cl)NS2(=O)=O (stereo not given),inactive,–
CCCCC(CC)C(=O)OC(C)C (stereo not given),inactive,–
COCCOCCOCCOC,inactive,–
CCc1nccnc1C,inactive,–
CC(=O)c1ccc(OCC(=O)N2CCCCC2)cc1,inactive,–
O=C1OC(=O)c2ccccc21,inactive,–
Cc1nc([N+](=O)[O-])cn1-c1ccc([N+](=O)[O-])cc1,inactive,–
CC(C)COC(=O)CCCCC(=O)OCC(C)C,inactive,–
CC1=CC[C@H](CC=O)C1(C)C,inactive,–
O=C(c1ccc2c(c1)C(=O)OC2=O)c1ccc2c(c1)C(=O)OC2=O,inactive,–
COc1ccc(/C=N/NC(=O)c2ccncc2)cc1OC,inactive,–
CC(=O)Nc1ncc([N+](=O)[O-])s1,inactive,–
C1CCN2C[C@@H]3C[C@@H](CN4CCCC[C@@H]34)[C@H]2C1,inactive,–
CN[C@@H]1[C@H](O)[C@H](NC)[C@H]2O[C@@]3(O)C(=O)C[C@@H](C)O[C@H]3O[C@@H]2[C@H]1O,inactive,–
CN(C)CCOCCN(C)CCO,inactive,–
CCOc1ccc(NC(=O)OC(C)C)cc1OCC,inactive,–
CCC(C)(CCC(C)C)C(=O)[O-].CCC(C)(CCC(C)C)C(=O)[O-].[Zn+2] (stereo not given),inactive,–
